Assay results from PubChem BioAssay (EPA / NIEHS).
Several values for one entry are separate records, joined by “and”; a condition that tells them apart may be missing. Equal values may be shown once. Some structures have more than one record in an assay (separate samples or runs), and their calls can disagree. Activity calls are given as the source filed them. Rule for the calls: active = hit-call score of the fitted dose curve at least 0.9, where 1 is the maximum; inactive = score below 0.9.

Columns and labels:
[1] = read-out: Macrophage colony-stimulating factor (MCSF), CSF1 (gene 1435); test: BSK_hDFCGF_MCSF: BioMAP Diversity Plus: hDFCGF Assay for Macrophage colony-stimulating factor (MCSF) Biomarker Activity (AID 2283060); conditions: primary human foreskin fibroblasts; actives raise or lower the signal
In short: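 fibroblasts (human foreskin, primary), 24 h post-dose; M-CSF by ELISA; bidirectional fit, DMSO = baseline.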

[2] = read-out: TIMP metallopeptidase inhibitor 1 (TIMP1), TIMP1 (gene 7076); test: BSK_hDFCGF_TIMP1: BioMAP Diversity Plus: hDFCGF Assay for TIMP metallopeptidase inhibitor 1 (TIMP1) Biomarker Activity (AID 2283062); conditions: primary human foreskin fibroblasts; actives raise or lower the signal
In short: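 Bidirectional curve fitting against DMSO baseline yielded this endpoint, based on ELISA detection of TIMP-1 in primary human foreskin fibroblasts exposed to compound for 24 h.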

[3] = read-out: Monokine induced gamma interferon (MIG), CXCL9 (gene 4283); test: BSK_hDFCGF_MIG: BioMAP Diversity Plus: hDFCGF Assay for Monokine induced gamma interferon (MIG) Biomarker Activity (AID 2283063); conditions: primary human foreskin fibroblasts; actives raise or lower the signal
In short: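 Endpoint derived by bidirectional fitting relative to DMSO; MIG quantified via ELISA in primary human foreskin fibroblasts harvested 24 h after dosing.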

[4] = read-out: Matrix Metallopeptidase 1 (MMP1), MMP1 (gene 4312); test: BSK_hDFCGF_MMP1: BioMAP Diversity Plus: hDFCGF Assay for Matrix Metallopeptidase 1 (MMP1) Biomarker Activity (AID 2283064); conditions: primary human foreskin fibroblasts; actives raise or lower the signal
In short: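 Primary human foreskin fibroblasts exposed to chemicals for 24 h; MMP1 measured by ELISA. Cytotoxicity tracked by SRB staining in parallel cultures; bidirectional fit relative to DMSO.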

[5] = read-out: Vascular cell adhesion molecule 1 (VCAM1), VCAM1 (gene 7412); test: BSK_hDFCGF_VCAM1: BioMAP Diversity Plus: hDFCGF Assay for Vascular cell adhesion molecule 1 (VCAM1) Biomarker Activity (AID 2283065); conditions: primary human foreskin fibroblasts; actives raise or lower the signal;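 for AC50: VCAM-1 protein level quantified by ELISA after 24 h chemical exposure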
In short: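 Measured after 24 h chemical treatment of primary human skin fibroblasts, VCAM-1 was detected by ELISA and concentration-response analysed in both directions versus DMSO vehicle.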

[6] = read-out: Plasminogen activator inhibitor-1 (PAI1), SERPINE1 (gene 5054); test: BSK_hDFCGF_PAI1: BioMAP Diversity Plus: hDFCGF Assay for Plasminogen activator inhibitor-1 (PAI1) Biomarker Activity (AID 2283066); conditions: primary human foreskin fibroblasts; actives raise or lower the signal
In short: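 Human foreskin fibroblast primary cells, 24 h chemical exposure; PAI-1 measured by ELISA. Bidirectional fitting relative to DMSO; parallel cultures stained with SRB for total protein to flag overt cytotoxicity.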

[7] = read-out: Intercellular Adhesion Molecule 1 (ICAM1), ICAM1 (gene 3383); test: BSK_KF3CT_ICAM1: BioMAP Diversity Plus: KF3CT Assay for Intercellular Adhesion Molecule 1 (ICAM1) Biomarker Activity (AID 2283067); conditions: primary human keratinocytes with fibroblasts; actives raise or lower the signal
In short: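 Bidirectional curve fitting against a DMSO baseline was applied to ICAM-1 ELISA signal from primary human skin co-cultures harvested 24 h after treatment, with SRB staining of parallel wells for overt cytotoxicity.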

[8] = read-out: Interferon-gamma inducible Protein 10 (IP10), CXCL10 (gene 3627); test: BSK_KF3CT_IP10: BioMAP Diversity Plus: KF3CT Assay for Interferon-gamma inducible Protein 10 (IP10) Biomarker Activity (AID 2283068); conditions: primary human keratinocytes with fibroblasts; actives raise or lower the signal
In short: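 In a primary skin co-culture of keratinocytes and fibroblasts, IP-10 is quantified by ELISA at 24 h after dosing. SRB staining of parallel wells monitors overt toxicity. Curves are fitted both directions against DMSO.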

[9] = BSK_KF3CT_SRB: Viability Assessment in the BioMAP Diversity Plus: KF3CT Assay (AID 2283069); conditions: primary human keratinocytes with fibroblasts;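 note: total protein by sulforhodamine B staining as a cytotoxicity measure; read 24 h after compound addition; fitted for both signal gain and loss against DMSO baseline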
In short: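 Human keratinocyte and foreskin fibroblast co-culture exposed to chemical for 24 h. Total protein measured in parallel cultures by 0.1% sulforhodamine B staining after 10% TCA fixation, read at 560 nm; bidirectional fit relative to DMSO.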

[10] = read-out: Interleukin-1 alpha (IL1a), IL1A (gene 3552); test: BSK_KF3CT_IL1a: BioMAP Diversity Plus: KF3CT Assay for Interleukin-1 alpha (IL1a) Biomarker Activity (AID 2283070); conditions: primary human keratinocytes with fibroblasts; actives raise or lower the signal
In short: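 Primary human keratinocyte plus foreskin fibroblast co-culture, dosed and measured at 24 h in 96-well plates. IL-1a level quantified by ELISA; bidirectional fit relative to DMSO.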

[11] = read-out: TIMP metallopeptidase inhibitor 2 (TIMP2), TIMP2 (gene 7077); test: BSK_KF3CT_TIMP2: BioMAP Diversity Plus: KF3CT Assay for TIMP metallopeptidase inhibitor 2 (TIMP2) Biomarker Activity (AID 2283071); conditions: primary human keratinocytes with fibroblasts; actives raise or lower the signal
In short: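 Co-culture of human primary keratinocytes and foreskin fibroblasts, measured 24 h after chemical dosing. TIMP-2 quantified by ELISA and fitted in both directions relative to DMSO. Cytotoxicity checked in parallel cultures by SRB total-protein staining.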

[12] = read-out: C-C motif chemokine 2 (Homo sapiens) (UniProt P13500); test: BSK_KF3CT_MCP1: BioMAP Diversity Plus: KF3CT Assay for Monocyte Chemoattractant Protein 1 (MCP1/CCL2) Biomarker Activity (AID 2283073); conditions: primary human keratinocytes with fibroblasts; actives raise or lower the signal
In short: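 Biomarker MCP-1 is measured by ELISA in primary human keratinocytes co-cultured with foreskin fibroblasts, 24 h after chemical treatment; DMSO serves as the negative control and activity baseline.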

[13] = read-out: Matrix Metallopeptidase 9 (MMP9), MMP9 (gene 4318); test: BSK_KF3CT_MMP9: BioMAP Diversity Plus: KF3CT Assay for Matrix Metallopeptidase 9 (MMP9) Biomarker Activity (AID 2283074); conditions: primary human keratinocytes with fibroblasts; actives raise or lower the signal;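 for AC50: MMP9 protein level quantified by ELISA in the co-culture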
In short: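 Human keratinocyte and foreskin fibroblast co-culture exposed to chemicals for 24 h; MMP9 biomarker measured by ELISA, bidirectional fitting relative to DMSO; cytotoxicity tracked by SRB total protein staining in parallel cultures.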

[14] = read-out: urokinase plasminogen activator (uPA), PLAU (gene 5328); test: BSK_KF3CT_uPA: BioMAP Diversity Plus: KF3CT Assay for urokinase plasminogen activator (uPA) Biomarker Activity (AID 2283075); conditions: primary human keratinocytes with fibroblasts; actives raise or lower the signal
In short: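 Primary human keratinocyte/foreskin fibroblast co-culture exposed to chemical; uPA measured by ELISA at 24 h. Bidirectional fit versus DMSO, with parallel SRB total-protein staining for cytotoxicity.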

CD40, CD40 (gene 958) = test: BSK_LPS_CD40: BioMAP Diversity Plus: LPS Assay for CD40 Biomarker Activity (AID 2283076); conditions: primary human HUVEC with PBMC; actives raise or lower the signal
In short: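 Using a multiplexed primary human co-culture (umbilical vein endothelium plus PBMC), CD40 was read by ELISA 24 h after dosing, with cytotoxicity tracked by sulforhodamine B staining of parallel cultures and activity fitted bidirectionally versus DMSO.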

[15] = read-out: E-selectin (Homo sapiens) (UniProt P16581); test: BSK_LPS_Eselectin: BioMAP Diversity Plus: LPS Assay for Eselectin Biomarker Activity (AID 2283077); conditions: primary human HUVEC with PBMC; actives raise or lower the signal
In short: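 Dose chemical onto LPS-driven HUVEC/PBMC co-culture; after 24 h, run ELISA for E-selectin; fit up- and down-going responses relative to DMSO control.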

[16] = read-out: Interleukin-8 (IL8), CXCL8 (gene 3576); test: BSK_LPS_IL8: BioMAP Diversity Plus: LPS Assay for Interleukin-8 (IL8) Biomarker Activity (AID 2283078); conditions: primary human HUVEC with PBMC; actives raise or lower the signal
In short: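 In this LPS system, chemical-treated human umbilical vein endothelium/PBMC co-cultures were harvested at 24 h for IL-8 ELISA.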

[17] = BSK_LPS_SRB: Viability Assessment in the BioMAP Diversity Plus: LPS Assay (AID 2283079); conditions: primary human HUVEC with PBMC;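 note: total protein by sulforhodamine B absorbance as a cytotoxicity measure; measured one day after compound addition; fitted in both directions against DMSO so loss or gain of signal counts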
In short: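 Cytotoxicity endpoint in human endothelial–PBMC co-culture: 24 h exposure, then SRB (0.1%) staining, 560 nm read.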

[18] = BSK_hDFCGF_SRB: Viability Assessment in the BioMAP Diversity Plus: hDFCGF Assay (AID 2283061); conditions: primary human foreskin fibroblasts;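 note: cells exposed to compound for 24 h before the read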
In short: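 SRB-based viability read on primary human skin fibroblasts at 24 h: TCA fixation, 0.1% dye, 560 nm. Gain or loss of signal is fitted against the DMSO negative control.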

[19] = read-out: Transforming growth factor beta 1 (TGFb1), TGFB1 (gene 7040); test: BSK_KF3CT_TGFb1: BioMAP Diversity Plus: KF3CT Assay for Transforming growth factor beta 1 (TGFb1) Biomarker Activity (AID 2283072); conditions: primary human keratinocytes with fibroblasts; actives raise or lower the signal
In short: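 Human keratinocyte/foreskin fibroblast co-culture; TGF-b1 measured by ELISA 24 h after dosing, fitted bidirectionally versus DMSO. Cytotoxicity checked in parallel cultures by total protein (SRB staining, 560 nm).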

Measured: AC50

Chain of E-selectin (Homo sapiens) (P16581 whole entry, looked up): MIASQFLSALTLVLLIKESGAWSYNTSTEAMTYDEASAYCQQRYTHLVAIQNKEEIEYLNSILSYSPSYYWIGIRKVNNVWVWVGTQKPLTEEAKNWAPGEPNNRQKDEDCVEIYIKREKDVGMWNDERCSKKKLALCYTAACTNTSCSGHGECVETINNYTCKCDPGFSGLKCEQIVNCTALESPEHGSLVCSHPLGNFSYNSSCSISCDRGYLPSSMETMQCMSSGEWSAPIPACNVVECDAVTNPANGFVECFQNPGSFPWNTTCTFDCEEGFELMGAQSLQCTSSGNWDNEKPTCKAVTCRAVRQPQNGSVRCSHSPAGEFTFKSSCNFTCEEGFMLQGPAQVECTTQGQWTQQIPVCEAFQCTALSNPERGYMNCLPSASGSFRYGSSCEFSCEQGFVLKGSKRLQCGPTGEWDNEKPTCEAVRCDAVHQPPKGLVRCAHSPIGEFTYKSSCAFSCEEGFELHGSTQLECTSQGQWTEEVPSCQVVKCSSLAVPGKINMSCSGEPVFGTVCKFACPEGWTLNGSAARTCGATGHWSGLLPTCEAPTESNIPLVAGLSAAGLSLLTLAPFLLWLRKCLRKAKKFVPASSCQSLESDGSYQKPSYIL

O=C(O)C(F)(F)C(F)(F)C(F)(F)C(F)(F)C(F)(F)C(F)(F)C(F)(F)C(F)(F)F
active: [3] 19 µM | [5] 48.5 µM | [8] 30.2 µM and 54.7 µM and 47.3 µM | [10] 7.86 µM and 30 µM | [12] 17.7 µM and 24.9 µM | [13] 33.2 µM and 35.9 µM and 30 µM | CD40, CD40 (gene 958) 48.3 µM and 45.1 µM | [16] 7.33 µM and 50.3 µM | [17] 53.5 µM and 55 µM
inactive: [1] | [2] | [3] | [4] | [5] | [6] | [7] | [9] | [10] | [11] | [12] | [14] | CD40, CD40 (gene 958) | [15] | [16] | [17]

Oc1ccc(Cl)cc1Cl
inactive: [1] | [18] | [2] | [3] | [4] | [5] | [6] | [7] | [8] | [9] | [10] | [11] | [19] | [12] | [13] | [14] | CD40, CD40 (gene 958) | [15] | [16] | [17]

Cc1ccc(O)c(C)c1
inactive: [1] | [2] | [3] | [4] | [5] | [6] | [7] | [8] | [9] | [10] | [11] | [19] | [12] | [13] | [14] | [15] | [16]
active: CD40, CD40 (gene 958) 11.6 µM
